Test results taken from PubChem BioAssay (Tox21).
Inconclusive results are not listed. Active and inactive are the calls of the source. Unless noted, calls come from the whole dose curve.

Assays:
[1] = qHTS assay to identify small molecule agonists of the vitamin D receptor (VDR) signaling pathway - cell viability counter screen (AID 743224; active = well fitted curve in the direction sought with a large enough effect in the repeat runs; an effect the other way counts as inactive or inconclusive; note: series mostly up to about 63 µM; % is set by controls: 0 for no effect and ±100 for the full control effect; nearly all actives have a fitted effect of over 50% in size)
Method in brief: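 VDR-bla cells, 4 h after plating, exposed to compounds for 16 h at 37C; viability then read in the same wells as CellTiter-Glo luminescence after 30 min at room temperature, following the bla FRET read.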

[2] = qHTS assay to identify small molecule agonists of the NFkB signaling pathway (AID 1159509; active = well fitted curve in the direction sought with a large enough effect in the signal ratio in the repeat runs, not every such curve was filed as active; the % refers to the signal ratio; note: series mostly up to about 61 µM; % is set by controls: 0 for no effect and ±100 for the full control effect)
Method in brief: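 ME-180 NFkB-bla, 2,000 cells/well, overnight plating; cpd pinned in DMSO, 5 h 37 C; B/G FRET substrate 1.5 h RT; ex 405, em 460/530 nm.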

[3] = qHTS assay to identify small molecule agonists of the NFkB signaling pathway - cell viability counter screen (AID 1159515); note: series mostly up to about 61 µM; % is set by controls: 0 for no effect and ±100 for the full control effect; nearly all actives have a fitted effect of over 55% in size
Method in brief: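 NFkB-bla ME-180 cells, 2,000/well, plated overnight at 37 C; compound added for 5 hr at 37 C. Viability read in the same wells as the bla reporter, by CellTiter-Glo luminescence after 30 min at room temperature.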

[4] = qHTS assay to identify small molecule agonists of the endoplasmic reticulum stress response signaling pathway (AID 1159516; active = well fitted activation curve with a large enough effect in the signal ratio in the repeat runs, not every such curve was filed as active; the % refers to the signal ratio; note: % is set by controls: 0 for no effect and ±100 for the full control effect)
Method in brief: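 CellSensor ESRE-bla HeLa cells, 1,500 per well, plated overnight, then exposed to compounds for 5 hr at 37 C. Beta-lactamase reporter read with LiveBLAzer B/G FRET substrate after 2 hr at room temperature, 405 nm excitation, 460 and 530 nm emission.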

[5] = qHTS assay to identify small molecule agonists of the endoplasmic reticulum stress response signaling pathway - cell viability counter screen (AID 1159517);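 note: HeLa cells carrying an ER stress response element beta-lactamase reporter; series mostly up to about 61 µM; % is set by controls: 0 for no effect and ±100 for the full control effect; nearly all actives have a fitted effect of over 50% in size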
Method in brief: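 CellTiter-Glo was added to wells already read for beta-lactamase FRET, and luminescence was recorded 30 min later. Cells: ESRE-bla HeLa, 1,500 per well, compound exposure 5 hr at 37 C.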

[6] = qHTS assay to identify small molecule antagonists of the retinoid-related orphan receptor gamma (ROR-gamma) signaling pathway - cell viability counter screen (AID 1159520; active = well fitted curve in the direction sought with a large enough effect in the repeat runs; an effect the other way counts as inactive or inconclusive; note: % is set by controls: 0 for no effect and ±100 for the full control effect; nearly all actives have a fitted effect of over 50% in size)
Method in brief: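 Tet-on ROR gamma CHO cells (1,000/well) were plated 4 hr, given compounds in DMSO for 2 hr at 37 C, then induced with 1 uM final doxycycline for 16 hr. Viability was read as ATP by CellTiter-Glo luminescence after 30 min.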

[7] = target: Nuclear receptor ROR-gamma (Homo sapiens) (UniProt P51449); test: qHTS assay to identify small molecule antagonists of the retinoid-related orphan receptor gamma (ROR-gamma) signaling pathway (AID 1159521; active = well fitted curve in the direction sought with a large enough effect in the repeat runs; an effect the other way counts as inactive or inconclusive;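 note: CHO cells with doxycycline inducible ROR-gamma driving an RORE luciferase reporter; top concentration of the series differs between compounds; % is set by controls: 0 for no effect and ±100 for the full control effect; nearly all actives have a fitted effect of over 50% in size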)
Method in brief: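 Luminescence readout (ONE-Glo, 30 min RT) after 16 h doxycycline induction; loss of signal scored as antagonism. CHO cells with TET-inducible RORγ and RORE-LUC reporter; compounds added 2 h before 1 uM final doxycycline.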

[8] = qHTS assay to identify small molecule agonists of the AP-1 signaling pathway - cell viability counter screen (AID 1159525); note: nearly all actives have a fitted effect of over 55% in size
Method in brief: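 ME-180 AP-1-bla, 2500 cells/well, Opti-MEM + 0.5% dialyzed FBS; overnight 37 °C; cpd 15-pt titration, 5 h 37 °C; CellTiter-Glo 30 min RT; luminescence read; normalised to TOAB and DMSO controls.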

[9] = qHTS assay to identify small molecule agonists of the AP-1 signaling pathway (AID 1159526); note: % is set by controls: 0 for no effect and ±100 for the full control effect
[10] = qHTS assay to identify small molecule antagonists of the vitamin D receptor (VDR) signaling pathway - cell viability counter screen (AID 743225; active = well fitted curve in the direction sought with a large enough effect in the repeat runs; an effect the other way counts as inactive or inconclusive)
Method in brief: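 Viability counter screen run in the same wells as the beta-lactamase reporter assay: HEK 293T VDR-UAS-bla cells, 16 h compound exposure at 37C with 3 nM (final) 1-alpha,25-dihydroxyvitamin D3. CellTiter-Glo luminescence, 30 min, room temperature.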

c1ccc2cnncc2c1
inactive: outcome [1] | outcome [2] | outcome [3] | outcome [4] | outcome [5] | Potency [6] | Potency [7] | outcome [8] | Potency [9]

CCCCCCC(=O)OCC
inactive: outcome [1] | outcome [10] | outcome [2] | outcome [3] | outcome [4] | outcome [5] | Potency [6] | Potency [7] | outcome [8] | Potency [9]

CC(C=O)Cc1ccc(C(C)C)cc1 (configuration not stated)
inactive: outcome [1] | outcome [2] | outcome [3] | outcome [4] | outcome [5] | Potency [6] | Potency [7] | outcome [8] | Potency [9]

CCCCCCOC(=O)c1ccccc1O
inactive: outcome [1] | outcome [10] | outcome [2] | outcome [3] | outcome [4] | outcome [5] | Potency [6] | Potency [7] | outcome [8] | Potency [9]

CCCCNc1ccccc1
inactive: outcome [1] | outcome [10] | outcome [2] | outcome [3] | outcome [4] | outcome [5] | Potency [6] | Potency [7] | outcome [8] | Potency [9]

CCn1c(=O)c2c(nc(/C=C/c3ccc(OC)c(OC)c3)n2C)n(CC)c1=O
inactive: outcome [1] | outcome [10] | outcome [2] | outcome [3] | outcome [4] | outcome [5] | Potency [6] | Potency [7] | outcome [8] | Potency [9]

Oc1cc(O)c2c(c1)O[C@H](c1ccc(O)c(O)c1)[C@H](O)C2
inactive: outcome [1] | outcome [10] | outcome [2] | outcome [3] | outcome [4] | outcome [5] | Potency [6] | Potency [7] | outcome [8] | Potency [9]

Nc1cc(C(Cl)=C(Cl)Cl)c(S(N)(=O)=O)cc1S(N)(=O)=O
inactive: outcome [1] | outcome [10] | outcome [2] | outcome [3] | outcome [4] | outcome [5] | Potency [6] | Potency [7] | outcome [8] | Potency [9]

Cn1ccc2cc3c(cc21)CCN3C(=O)Nc1cccnc1
inactive: outcome [1] | outcome [10] | outcome [2] | outcome [3] | outcome [4] | outcome [5] | activity, negative = cytotoxicity [6] -0.672% [at 19 µM] | activity change, negative = inhibition [7] 207% [at 19 µM] | viability change, negative = cytotoxic [8] 0.227% [at 15.8 µM] | activation [9] -5.75% [at 15.8 µM]

O=[N+]([O-])c1ccc(Oc2ccc([N+](=O)[O-])cc2)cc1
inactive: outcome [1] | outcome [2] | outcome [3] | outcome [4] | outcome [5] | Potency [6] | Potency [7] | outcome [8] | Potency [9]

O=S(=O)(O)c1ccccc1O
inactive: outcome [1] | outcome [10] | outcome [2] | outcome [3] | outcome [4] | outcome [5] | Potency [6] | Potency [7] | outcome [8] | Potency [9]

CCCCCCCCCCCCI
inactive: outcome [1] | outcome [10] | outcome [2] | outcome [3] | outcome [4] | outcome [5] | Potency [6] | Potency [7] | outcome [8] | Potency [9]

CCO[Si](CCCN=C=O)(OCC)OCC
inactive: outcome [1] | outcome [10] | outcome [2] | outcome [3] | outcome [4] | outcome [5] | Potency [6] | Potency [7] | outcome [8] | Potency [9]

C[N+](C)(C)CC[N+]1(C)Cc2c(Cl)c(Cl)c(Cl)c(Cl)c2C1
inactive: outcome [1] | outcome [10] | outcome [2] | outcome [3] | outcome [4] | outcome [5] | Potency [6] | Potency [7] | outcome [8] | Potency [9]

COc1cccc(OC)c1
inactive: outcome [1] | outcome [10] | outcome [2] | outcome [3] | outcome [4] | outcome [5] | Potency [6] | Potency [7] | outcome [8] | Potency [9]

COc1nc(C)nc(N)n1
inactive: outcome [1] | outcome [10] | outcome [2] | outcome [3] | outcome [4] | outcome [5] | Potency [6] | Potency [7] | outcome [8] | Potency [9]

CC(C)(O)C(=O)c1ccc(OCCO)cc1
inactive: outcome [1] | outcome [10] | outcome [2] | outcome [3] | outcome [4] | outcome [5] | Potency [6] | Potency [7] | outcome [8] | Potency [9]

CNc1ncnc2nc[nH]c12
inactive: outcome [1] | outcome [10] | outcome [2] | outcome [3] | outcome [4] | outcome [5] | Potency [6] | Potency [7] | outcome [8] | Potency [9]

CC(C)=CC(=O)O
inactive: outcome [1] | outcome [10] | outcome [2] | outcome [3] | outcome [4] | outcome [5] | Potency [6] | Potency [7] | outcome [8] | Potency [9]

NC(N)=NS(=O)(=O)c1ccc(N)cc1
inactive: outcome [1] | outcome [10] | outcome [2] | outcome [3] | outcome [4] | outcome [5] | Potency [6] | Potency [7] | outcome [8] | Potency [9]

CC(C)c1ccc2oc3nc(N)c(C(=O)O)cc3c(=O)c2c1
inactive: outcome [1] | outcome [10] | outcome [2] | outcome [3] | outcome [4] | outcome [5] | Potency [6] | Potency [7] | outcome [8] | Potency [9]

Nc1ccc2cc(S(=O)(=O)O)ccc2c1
inactive: outcome [1] | outcome [10] | outcome [2] | outcome [3] | outcome [4] | outcome [5] | Potency [6] | Potency [7] | outcome [8] | Potency [9]

NC1CCN(c2cccc(Cl)n2)CC1
inactive: outcome [1] | outcome [10] | outcome [2] | outcome [3] | outcome [4] | outcome [5] | Potency [6] | Potency [7] | outcome [8] | Potency [9]
